The results in this text go back to publication PMC12136788.

Changes are numbered by the printed parent chain. In all, about 24,000 sequences were measured (“enrichment r”: median about 0.99, highest 2% from about 3.7 on). Only a selection was taken, and the highest values are over-represented in it overall.

Sequences and labels used below:
T1: UNK ZnF1-3 (human, UniProt Q9C0B0 31-174)
T1 sequence: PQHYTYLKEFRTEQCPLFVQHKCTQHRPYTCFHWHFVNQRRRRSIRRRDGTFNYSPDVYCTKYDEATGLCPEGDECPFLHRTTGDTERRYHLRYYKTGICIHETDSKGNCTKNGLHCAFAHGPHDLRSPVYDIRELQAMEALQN

B1: chr1:225611761:225611762:-_ENSG00000143815_ENST00000272163|hu_mus|hu_hu_hu_mus_True|78_108 (ssRNA)
RNA: GGGAGUUCUACAGUCCGACGAUCCCAGGCCAUCGACCUCUGACCACUUCACCCUCAGCAAAUUUCCUACUUGGCAUUUUCUAAAAUUAGUCUGGCCGCGCUCCGGCGGGAACUCCAGCCACUCCAGGACAGUCACCAGCAGCCCAACAGAGGAUUGAGCAUCA
B2: 71781198_71781318_2220_CDS_ENSMUSG00000008305_ENSMUST00000030095|mouse|control|control (ssRNA)
RNA: GGGAGUUCUACAGUCCGACGAUCCACGCAGCUCUCGUGGAGGUGCAGCUGGUACUUGUCAGGCUUGUUCACAUGCAGAACUUCCACGUUGCUGCUUUCCAUGCCCACAGCAAGCCACUCCCCAGUUGGGCAAUAUCCCAAAGACAACAGAGGAUUGAGCAUCA
B3: chr3:57561382:57561383:-_ENSG00000168374_ENST00000303436|hu_hu|FALSE|FALSE (ssRNA)
RNA: GGGAGUUCUACAGUCCGACGAUCUAGCAGCACUGCAUCUCUCAAUUCAUCUACCAGAAGCAUUUUCUGCAGCUCAUCUGCUACUUCCUGAAUUCUUUCACGAUCGUUGCUAUCUACCACAAAAAUAAGACCCUGGGUAUUCUGCAACAGAGGAUUGAGCAUCA
B4: chr1:163295886:163295887:+_ENSG00000143228_ENST00000271452|hu_mus|motif|central (ssRNA)
RNA: GGGAGUUCUACAGUCCGACGAUCGGUUUUUGCCAUCUGCUCCUGUUAAUAAUUUAUUGCGAAUAUGAACCACAAGCUCAGCGGCAUUGUAUCUGGGGAAUGACAAAGUUUCCAUUAUGGGAGUCUCCUCCCUGAGUAUUGUUGCAACAGAGGAUUGAGCAUCA
B5: chr6:29525140:29525141:-_ENSMUSG00000012535_ENSMUST00000012679|mus_hu|FALSE|FALSE (ssRNA)
RNA: GGGAGUUCUACAGUCCGACGAUCGUUAGUUUUGUACAAAUGUUCCCCCAGUCGGUACCAAAAGUUAAAUGAAAUUUCUACUACCUCAUAUUGAGGAUGGCCUGCACAGAUAAGCAGCAGCUCCAGAGUUCGAAGGUCCCCAAGCAACAGAGGAUUGAGCAUCA
B6: chr19:16212804:16212805:+_ENSG00000167460_ENST00000300933|hu_hu|motif|central (ssRNA)
RNA: GGGAGUUCUACAGUCCGACGAUCAGGAAAUAUGCAAAAGAACAUCACAUCAAGGAUCAAUUAAUUACCAUCUAUUAAUUACGGUAUGUGGGUAAUUAUGACUAUUUCCCAAGCAUUCUACGUUGACUGCUUGAGAAGAUGUUUCAACAGAGGAUUGAGCAUCA
B7: chr7:155493584:155493585:+_ENSG00000184863_ENST00000401878|hu_mus|FALSE|FALSE (ssRNA)
RNA: GGGAGUUCUACAGUCCGACGAUCAGAAAGUUCCAAAGUUUCUGGAAUGUUCCUUCUCUCUCUAGUUACAUCUGAAAGCCUAAUAAUUGUUCCUUCUUUCCUUUCAGUUUUAAAACGUAAUCGUCCAGAUUCUUCAUCAUCAUCCAACAGAGGAUUGAGCAUCA
B8: chr1:201104638:201104639:-_ENSG00000116857_ENST00000367334|hu_hu|FALSE|FALSE (ssRNA)
RNA: GGGAGUUCUACAGUCCGACGAUCAGAGAUCAGAGACCACAUCCCUCUUCCCUAAUCAAAAUAGCCAAGUACAACAUUUCUAAAGUUAGGGAGAAGGAGGAAAAAUGCCACAGGCUUUUAAAGGGAAGACUGGAACCGAGGGAACAACAGAGGAUUGAGCAUCA
B9: chr1:36770067:36770068:+_ENSG00000054118_ENST00000354618|hu_mus|FALSE|FALSE (ssRNA)
RNA: GGGAGUUCUACAGUCCGACGAUCUUAAGAGUCAAAGUUGCCCAAAUUAAAAUCUUUACACUAAUAUUACUAUAUAUCCCCUAAAAAGAAGAAAAAGAAAAAAGGAUUUCUUAAUAAAACUCAGGACAGGAAGAGACUGAAAACCAACAGAGGAUUGAGCAUCA
B10: chr1:36770067:36770068:+_ENSG00000054118_ENST00000354618|hu_hu|FALSE|FALSE (ssRNA)
RNA: GGGAGUUCUACAGUCCGACGAUCUCUUUCAAGAAUCAAAGUUUCCCAAAUUAAAUGUUUCUAAUAUUACUACAUAUGCCUAAAAAAAGAAAAAAAAAAAAAAAAAGGAGGGGGCUUUUAAAAUCAGGACAGGGGAAAAGAGAUCAACAGAGGAUUGAGCAUCA
B11: chr1:36770067:36770068:+_ENSG00000054118_ENST00000354618|hu_hu|motif|central (ssRNA)
RNA: B10 RNA with U80G, A81G
B12: chr1:59925254:59925255:+_ENSMUSG00000067336_ENSMUST00000087435|mus_hu|FALSE|FALSE (ssRNA)
RNA: GGGAGUUCUACAGUCCGACGAUCAUCUUGUUCUGAACAUGGAUUGCUGUUGUUGUUAUUGGAAUUAGUUCGGCCACCUUCUAGUGGCCGUUCCCUCCUGUCCACAAGACGAUCCAGAACACCUUCAUCAUGGCCAGCUUGUUGCAACAGAGGAUUGAGCAUCA
B13: chr4:101271765:101271766:+_ENSMUSG00000028528_ENSMUST00000094953|mus_mus|motif|central (ssRNA)
RNA: GGGAGUUCUACAGUCCGACGAUCAGACUUGGGUGACAAGUUGUAUACUGUGUAGUGGUCAAGAUGUCUGGAAUCCAAAAAGCGGCGGAUGUCAUCAACCUGAUUCCUGAAUCCUAUGUCAACACUAUCCACAGGAAAGGACAUCAACAGAGGAUUGAGCAUCA
B14: 5953805_5956048_782_CDS_ENSMUSG00000024833_ENSMUST00000025752|mouse|control|control (ssRNA)
RNA: GGGAGUUCUACAGUCCGACGAUCCAAGCCCUGUGCGGAGCCAAAGGUGGUCACCACUUCUCCCCGGUUGGUUCUGGAGGUGUAUUUCUGGGAGGGGGUAGCACUCGGGGAGAAACUUGACGGUGAGAGAAGCUGACGUGGGCUCAACAGAGGAUUGAGCAUCA

In this test the target is T1, UNK ZnF1-3. Description: nsRBNS (natural sequence RNA bind-n-seq); RBNS binding buffer (assumed for nsRBNS): 25 mM Tris pH 7.5, 150 mM KCl, 3 mM MgCl2, 0.01% Triton X-100, 500 ug/ml BSA, 20 U/ml SUPERase-In, 4 C; UNK is unkempt and MSI1 is Musashi-1; names of the RNAs are library labels; protein concentration not given here; high values mean tight binding.
The molecule B1 displayed a binding signal of 1.33 enrichment R.

Regarding B2, the binding signal stood at 0.78 enrichment R.

Molecule B3 had a binding signal of 0.947 enrichment R.

In turn, B4 gave a binding signal of 1.12 enrichment R.

With B5, the binding signal was 0.862 enrichment R.

For the molecule B6, the binding signal was 0.67 enrichment R.

B7: the binding signal came to 0.81 enrichment R.

Molecule B8 registered a binding signal of 2.05 enrichment R.

On to B9, for which the binding signal stood at 2.39 enrichment R.

In turn, B10 yielded a binding signal of 4.92 enrichment R.

Regarding B11, the binding signal was found to be 3.96 enrichment R.

As for B12, the binding signal came out at 0.391 enrichment R.

In turn, B13 registered a binding signal of 0.93 enrichment R.

In turn, B14 returned a binding signal of 1.38 enrichment R.
